Screens as filed in PubChem BioAssay.
Shown is part of a subset that was picked to be rich in hits.
Mac1 fbg enh: enhancers of human CD11b/CD18 binding to fibrinogen. P05107+P11215. K562 CD11b/CD18 adhesion to fibrinogen, ATPlite luminescence. activation, % at 10 µM. 93,000 tested, 0.07% active;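 active means 10 µM primary screen giving 50% or more activity, confirmed by 40% or more on retest at that dose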
FAK blocker: blocks human focal adhesion kinase activity; inhibition, %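 (tested at 7 µM)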; biochemical FAK kinase activity assay; Q05397; AID 727; 97,000 tested, 0.84% active; in the data active means inhibition above about 19%
Mac1 fbg inh: blocks human CD11b/CD18 adhesion to fibrinogen | inhibition, % at 10 µM | K562 CD11b/CD18 adhesion to fibrinogen, ATPlite luminescence; Mn2+ added to activate the integrin | P05107+P11215 | 93,000 tested, 0.54% active;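 active means primary inhibition of 50% or more at 10 µM, then 40% or more on retest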
hDAT+cocaine: modulates human dopamine transporter uptake under cocaine; Q01959; LLC-PK1 hDAT cells, [14C]-dopamine uptake with cocaine IC80; actives deviate in either direction; B-score at 10 µM; 110,000 tested, 1.3% active; AID 449768;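 active means Z score or B-score, a plate-position-corrected score, falls beyond the plate's 99.7% confidence bounds, in either direction; inactive means both scores lie inside the 99.7% bounds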
Pyk2 oligo antag: antagonists of human Pyk2 oligomerization. Q14289. Q293 cells, Pyk2 FERM NanoBiT luminescence; active compounds read low. z-score (the deposit names both 25 µM and 10 µM). 99,000 tested, 0.83% active;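 active means Z-score of -3 or lower, scaled per plate to the spread of control and sample wells; inactive means z-score above -3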;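 further: negative z-score means lost luminescence so less FERM oligomerization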
D1 mod: D1 dopamine receptor (human) allosteric modulation; P21728; HEK293 D1, CRE-luciferase, dopamine EC30 potentiation; actives deviate in either direction; B-score at 10 µM; 58,000 tested, 5.9% active; AID 641;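 active means luminescence count or its row- and column-corrected plate score outside the 99.7% band of the plate's sample wells, on either side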
Target sequence (P21728 whole entry, looked up): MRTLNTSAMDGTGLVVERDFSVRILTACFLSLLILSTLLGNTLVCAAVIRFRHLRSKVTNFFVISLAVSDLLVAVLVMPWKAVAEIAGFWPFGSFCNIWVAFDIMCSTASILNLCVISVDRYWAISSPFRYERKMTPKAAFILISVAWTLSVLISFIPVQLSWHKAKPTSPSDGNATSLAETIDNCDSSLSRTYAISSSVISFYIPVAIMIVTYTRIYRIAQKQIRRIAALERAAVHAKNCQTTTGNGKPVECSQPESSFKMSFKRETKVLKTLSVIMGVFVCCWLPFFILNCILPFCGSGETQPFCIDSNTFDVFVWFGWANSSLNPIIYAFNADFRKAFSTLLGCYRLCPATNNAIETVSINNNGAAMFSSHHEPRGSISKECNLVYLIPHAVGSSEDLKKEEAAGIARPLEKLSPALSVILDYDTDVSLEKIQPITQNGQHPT
D1 PAM confirm: D1 receptor (human) allosteric modulation, confirmed. shares compounds with D1 mod. HEK293 D1 CRE-luciferase, dopamine EC30 potentiation; active compounds read high. luminescence at 10 µM. 2,200 tested, 88% active. AID 642;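 active means luminescence in either of two replicates above the same-plate mean plus 3 SD of the low-dose dopamine control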
D1 no dopamine: activates D1 CRE-luciferase signal without dopamine present; HEK293 D1 CRE-luciferase, luminescence, no dopamine; active compounds read high; luminescence at 10 µM; shares compounds with D1 mod; 1,900 tested, 0.8% active; in the data active means luminescence above about 3900
Isoprot counter: alters isoproterenol CRE-luciferase response in HEK293 cells; shares compounds with D1 mod; HEK293 D1 CRE-luciferase, isoproterenol EC30 counter-screen; calls only at 10 µM; 2,200 tested, 63% active;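 active means luminescence in either replicate above plate mean of wells with a partly effective reference agonist dose plus 3 SD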;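 further: isoproterenol raises cAMP through native beta-adrenoceptor Gs so signal bypasses D1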
Of the large screens only hits and unclear results are named; the others gave an inactive call (follow-up assays come after a bar, where shown).

O=C(CS(=O)(=O)c1c[nH]c2ccccc12)NC1CCCCC1	none (no result: Pyk2 oligo antag, D1 mod)
Nc1nc2n(n1)C(c1cccs1)CC(c1ccc(F)cc1)N2 (configuration not stated)	none (no result: D1 mod)
N#CC1=C(N)Oc2nc(-c3ccccc3)[nH]c2C1c1cccnc1 (configuration not stated)	D1 mod 5.14 | D1 PAM confirm 8448 | D1 no dopamine inactive | Isoprot counter inactive
FC(F)(F)c1cc(-c2ccccc2)nc(NCC2CCCO2)n1 (configuration not stated)	none (no result: D1 mod)
Clc1cccc(NCc2nnc(SCc3ccccc3)o2)c1	D1 mod 3.2 | D1 PAM confirm 7948 | Isoprot counter inactive
O=c1[nH]c(SCCOc2ccccc2)nc2ccccc12	D1 mod 5.3 | D1 PAM confirm 7564 | Isoprot counter active
O=c1[nH]c(C2CCCN(S(=O)(=O)c3ccccc3)C2)nc2c1nnn2Cc1ccccc1F (configuration not stated)	D1 mod 6.79 (no result: Mac1 fbg enh, FAK blocker, Mac1 fbg inh) | D1 PAM confirm 12364 | D1 no dopamine inactive | Isoprot counter active
Cc1nc(CSc2nc3[nH]ncc3c(=O)n2-c2ccccc2)cs1	D1 mod 4.6 | D1 PAM confirm 12732 | D1 no dopamine inactive | Isoprot counter active
COC(=O)c1ccc(COC(=O)c2ccc(-n3cnnn3)cc2)o1	D1 mod 6 | D1 PAM confirm inactive | Isoprot counter inactive
OC[C@H]1O[C@@H](n2cnc3c(Nc4ccccc4)ncnc32)[C@H](O)[C@@H]1O	D1 mod 6.6 (no result: Mac1 fbg enh, FAK blocker, Mac1 fbg inh, Pyk2 oligo antag) | D1 PAM confirm 7048 | Isoprot counter active
CCc1nc(C)c(C#N)c2cc(OC)c(OC)cc12	D1 mod 4.44 | D1 PAM confirm 11084 | D1 no dopamine inactive | Isoprot counter active
N#Cc1nc(-c2ccco2)oc1N1CCN(C(c2ccccc2)c2ccccc2)CC1	none
COc1ccc(Cn2c(=O)n(Cc3ccco3)c(=N)c3c4c(sc32)COC(C)(C)C4)cc1	D1 mod 21.1 (no result: FAK blocker) | D1 PAM confirm 22180 | D1 no dopamine inactive | Isoprot counter active
Clc1ccc(-c2nn3c(-c4cccc(Cl)c4)nnc3s2)cc1	none (no result: FAK blocker, hDAT+cocaine, Pyk2 oligo antag, D1 mod)
FC(F)(F)c1cc(-c2ccco2)nc(-n2nc(C(F)(F)F)cc2C2CC2)n1	D1 mod 5.3 | D1 PAM confirm inactive | D1 no dopamine inactive | Isoprot counter active
CCOc1cc(C2C(C#N)=C(N)Oc3n[nH]c(-c4ccccc4)c32)ccc1O (configuration not stated)	D1 mod 3.8 (no result: Mac1 fbg enh, Mac1 fbg inh) | D1 PAM confirm 5848 | D1 no dopamine inactive | Isoprot counter inactive
Cc1noc(C)c1CSc1nc2[nH]ncc2c(=O)n1-c1ccccc1	D1 mod 11 (no result: Mac1 fbg enh, Mac1 fbg inh) | D1 PAM confirm 14168 | D1 no dopamine inactive | Isoprot counter active
O=C(Nc1ccccc1Cl)c1cccc(NS(=O)(=O)c2ccccc2)c1	none (no result: Pyk2 oligo antag, D1 mod)
N#C/C(C(=O)Oc1ccccc1)=C1/Nc2ccccc2-c2ccccc21	none (no result: Mac1 fbg enh, Mac1 fbg inh, D1 mod)
CSc1nc(N2CCOCC2)c2ccccc2n1	D1 mod 9.41 | D1 PAM confirm 16028 | Isoprot counter active
O=S1(=O)N=C(N2CCc3ccccc3C2)c2ccccc21	D1 mod 2.4 | D1 PAM confirm 6388 | D1 no dopamine inactive | Isoprot counter inactive
CC(C)(C)NC(=O)C1Cc2ccccc2CN1C(=O)Nc1cccc(Cl)c1 (configuration not stated)	none (no result: D1 mod)
O=[N+]([O-])c1ccc(COc2cccc(CNc3ccc(Br)cc3)c2)cc1	none (no result: FAK blocker, hDAT+cocaine, Pyk2 oligo antag, D1 mod)
CCOc1ccc(C(=O)NCc2ccco2)cc1	none (no result: FAK blocker, D1 mod)
CCc1nc(N)c(C#N)c(-c2ccc(OC)c(OC)c2)c1C	D1 mod 6.72 | D1 PAM confirm 11376 | D1 no dopamine inactive | Isoprot counter active
CCCCOc1ccccc1NC(=O)c1ccc(=O)[nH]c1	none
CCOc1ccc(-c2nnc(-c3ccccc3)o2)cc1	none (no result: Mac1 fbg enh, Mac1 fbg inh, D1 mod)
Cn1c(=O)c2c(nc(NCc3ccc4c(c3)OCO4)n2Cc2ccccc2)n(C)c1=O	none (no result: Mac1 fbg enh, Mac1 fbg inh, D1 mod)
Nc1nc2n(n1)C(c1cccc(Cl)c1)CC(c1ccc(F)cc1)N2 (configuration not stated)	D1 mod 13.3 (no result: Pyk2 oligo antag) | D1 PAM confirm 13312 | Isoprot counter active
O=C(NCC1CC1)c1cc(-c2ccccc2)nn1CC1CC(c2cccc([N+](=O)[O-])c2)=NO1 (configuration not stated)	none (no result: Mac1 fbg enh, FAK blocker, Mac1 fbg inh, Pyk2 oligo antag, D1 mod)
N#CC1=C(N)Oc2n[nH]c(-c3ccccc3)c2C1c1cccnc1 (configuration not stated)	none
N#CC(c1ccc(Cl)cc1)c1ccc(Cl)nn1 (configuration not stated)	none (no result: D1 mod)
CCc1cc(=O)oc2cc3oc(C)c(C)c3cc12	D1 mod 4.46 (no result: Mac1 fbg enh, Mac1 fbg inh) | D1 PAM confirm inactive | D1 no dopamine inactive | Isoprot counter inactive
CC1CCCC(C)N1C(=O)c1ccccc1Nc1ccc(SC(F)F)cc1 (configuration not stated)	none (no result: Mac1 fbg enh, Mac1 fbg inh, D1 mod)
Cn1cnc2c1c(=O)n(Cc1ccc(F)cc1Cl)c(=O)n2C	D1 mod 3.98 | D1 PAM confirm 6528 | D1 no dopamine inactive | Isoprot counter inactive
COc1cc(-c2nnc(-c3cccnc3)o2)cc(OC)c1OC	none
Cc1ccc(CNS(=O)(=O)/C=C/c2ccc3c(c2)OCO3)cc1	none (no result: D1 mod)
CCOC(=O)c1cc2c(=O)n3ccccc3nc2n(CCCOC)c1=NC(=O)C(C)(C)C	D1 mod 4.8 (no result: Mac1 fbg enh, Mac1 fbg inh) | D1 PAM confirm 7076 | D1 no dopamine inactive | Isoprot counter inactive
O=C(NCc1ccccc1)N1CCn2c(nc3ccccc32)C1	none (no result: Mac1 fbg enh, Mac1 fbg inh)
Cc1cccc(-c2nnc3sc(-c4ccccc4)nn23)c1	D1 mod 7.58 | D1 PAM confirm 15580 | D1 no dopamine inactive | Isoprot counter active
N#Cc1cn(-c2ccccc2)nc1-c1ccccc1	D1 mod 5.74 | D1 PAM confirm 9992 | D1 no dopamine inactive | Isoprot counter inactive
CCOc1ccc2nc(NC(=O)CSc3nc4c(c(=O)n(C)c(=O)n4C)n3C(C)C)sc2c1	D1 mod 4 (no result: FAK blocker, hDAT+cocaine) | D1 PAM confirm 10912 | D1 no dopamine inactive | Isoprot counter active
CCn1c2ccccc2c2nnc(SCC(=O)NC(CC(C)C)C(=O)OC)nc21 (configuration not stated)	none
CCOc1ccc(C2C(C#N)=C(N)Oc3n[nH]c(C)c32)cc1OC(=O)C1CC1 (configuration not stated)	none (no result: FAK blocker)
COc1cc(C(=O)NNC2=NC(C)(C)Cc3cc(C)c(C)cc32)cc(OC)c1OC	none (no result: FAK blocker, hDAT+cocaine, Pyk2 oligo antag, D1 mod)
